In PubChem BioAssay AID1159580 (chemical genetic matrix, 2015):
Out of some 5,500 compounds screened, about 2,000 (36%) were called active. Another 18% or so got no clear call; they are omitted. Cut-off read from the data, not from the text of the source: active = normalized growth mostly below about 0.91 (no sharp cut-off); inconclusive = no clear call, values can overlap the other calls; inactive = mostly above about 0.92. The list shows a part of the results.

Assay: chemical genetic growth profiling, strain panel (AID 1159580);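 note: tested at 20 µM; growth read once vehicle control cultures reached saturation at 30 °C; 1 = growth at the plate median or of vehicle wells; lower values mean less growth of the strain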
Details: growth OD
[1] = S. cerevisiae deletion strains, locus YPL055C, strain LGE1, stronger effect = lower value
[2] = S. cerevisiae deletion strains, locus YDL101C, strain DUN1, stronger effect = lower value
[3] = S. cerevisiae deletion strains, locus YHR030C, strain SLT2, stronger effect = lower value

Measured: normalized growth

C=CC[C@H](N)C(=O)O
inactive: S. cerevisiae deletion strains, locus YAL040C, strain CLN3, stronger effect = lower value 0.997 | S. cerevisiae deletion strains, locus YCL061C, strain MRC1 (second series), stronger effect = lower value 1.01 | S. cerevisiae deletion strains, locus YDR363W, strain ESC2, stronger effect = lower value 0.962 | S. cerevisiae deletion strains, locus YER002W, strain NOP16, stronger effect = lower value 1.01 | S. cerevisiae deletion strains, locus YNL175C, strain NOP13, stronger effect = lower value 1.01 | S. cerevisiae deletion strains, locus YNL197C, strain WHI3, stronger effect = lower value 0.976 | S. cerevisiae deletion strains, locus YNL224C, strain SQS1, stronger effect = lower value 0.972 | S. cerevisiae deletion strains, locus YOR083W, strain WHI5 (second series), stronger effect = lower value 0.974 | [1] 0.99

COc1cccc(C2SCc3cc(C)c(C)cc3CS2)c1O
inactive: S. cerevisiae deletion strains, locus YBR229C, strain ROT2, stronger effect = lower value 0.994 | S. cerevisiae deletion strains, locus YCL061C, strain MRC1, stronger effect = lower value 0.998 | [2] 0.992 | S. cerevisiae deletion strains, locus YDL134C, strain PPH21, stronger effect = lower value 1.02 | S. cerevisiae deletion strains, locus YDR150W, strain NUM1, stronger effect = lower value 0.932 | S. cerevisiae deletion strains, locus YEL061C, strain CIN8, stronger effect = lower value 1.03 | S. cerevisiae deletion strains, locus YGR078C, strain PAC10, stronger effect = lower value 1.01 | [3] 1.01 | S. cerevisiae deletion strains, locus YHR087W, strain rtc3, stronger effect = lower value 1.01 | S. cerevisiae deletion strains, locus YJR043C, strain POL32, stronger effect = lower value 0.972 | S. cerevisiae deletion strains, locus YJR075W, strain HOC1, stronger effect = lower value 0.985 | S. cerevisiae deletion strains, locus YKL190W, strain CNB1, stronger effect = lower value 1.02 | S. cerevisiae deletion strains, locus YLR039C, strain RIC1, stronger effect = lower value 1.07 | S. cerevisiae deletion strains, locus YLR058C, strain SHM2 (second series), stronger effect = lower value 1.03 | S. cerevisiae deletion strains, locus YLR085C, strain ARP6, stronger effect = lower value 1.04 | S. cerevisiae deletion strains, locus YLR262C, strain YPT6, stronger effect = lower value 1.05 | S. cerevisiae deletion strains, locus YML094W, strain GIM5, stronger effect = lower value 0.999 | S. cerevisiae deletion strains, locus YMR219W, strain ESC1, stronger effect = lower value 1 | S. cerevisiae deletion strains, locus YMR263W, strain SAP30, stronger effect = lower value 0.902 | S. cerevisiae deletion strains, locus YNL153C, strain GIM3, stronger effect = lower value 0.988 | S. cerevisiae deletion strains, locus YNL298W, strain CLA4 (second series), stronger effect = lower value 0.986 | S. cerevisiae deletion strains, locus YNL322C, strain KRE1, stronger effect = lower value 1.01 | S. cerevisiae deletion strains, locus YNR030W, strain Alg12, stronger effect = lower value 0.982 | S. cerevisiae deletion strains, locus YOL006C, strain TOP1, stronger effect = lower value 1.12 | [1] 0.904 | S. cerevisiae deletion strains, locus YPL241C, strain CIN2, stronger effect = lower value 0.957 | S. cerevisiae deletion strains, locus YPR135W, strain CTF4, stronger effect = lower value 1.01 | S. cerevisiae strains, strain wild type, stronger effect = lower value 1.01

Cc1cc(N=Cc2cc(Cl)cc(Cl)c2O)no1
inactive: S. cerevisiae deletion strains, locus YAR019C, strain CDC15, stronger effect = lower value 0.945 | S. cerevisiae deletion strains, locus YBL105C, strain PKC1, stronger effect = lower value 0.964 | S. cerevisiae deletion strains, locus YBR135W, strain CKS1, stronger effect = lower value 0.971 | S. cerevisiae deletion strains, locus YBR136W, strain MEC1, stronger effect = lower value 0.953 | S. cerevisiae deletion strains, locus YBR160W, strain CDC28, stronger effect = lower value 0.964 | S. cerevisiae deletion strains, locus YDL017W, strain CDC7, stronger effect = lower value 0.968 | S. cerevisiae deletion strains, locus YDL028C, strain MPS1, stronger effect = lower value 0.95 | [2] 0.965 | S. cerevisiae deletion strains, locus YDL108W, strain KIN28, stronger effect = lower value 0.957 | S. cerevisiae deletion strains, locus YDL132W, strain cdc53, stronger effect = lower value 0.975 | S. cerevisiae deletion strains, locus YDR052C, strain DBF4, stronger effect = lower value 0.972 | S. cerevisiae deletion strains, locus YDR054C, strain cdc34, stronger effect = lower value 0.965 | S. cerevisiae deletion strains, locus YDR226W, strain ADK1, stronger effect = lower value 0.974 | S. cerevisiae deletion strains, locus YFL009W, strain cdc4, stronger effect = lower value 0.97 | S. cerevisiae deletion strains, locus YFL029C, strain CAK1, stronger effect = lower value 0.958 | S. cerevisiae deletion strains, locus YFR003C, strain YPI1, stronger effect = lower value 0.95 | S. cerevisiae deletion strains, locus YFR028C, strain CDC14, stronger effect = lower value 0.971 | S. cerevisiae deletion strains, locus YIL147C, strain SLN1, stronger effect = lower value 0.946 | S. cerevisiae deletion strains, locus YJL128C, strain PBS2, stronger effect = lower value 0.952 | S. cerevisiae deletion strains, locus YJR016C, strain ILV3, stronger effect = lower value 0.973 | S. cerevisiae deletion strains, locus YKL193C, strain SDS22, stronger effect = lower value 0.971 | S. cerevisiae deletion strains, locus YMR001C, strain CDC5, stronger effect = lower value 0.963 | S. cerevisiae deletion strains, locus YMR277W, strain FCP1, stronger effect = lower value 0.968 | S. cerevisiae deletion strains, locus YNL006W, strain LST8, stronger effect = lower value 0.969 | S. cerevisiae deletion strains, locus YNL161W, strain CBK1, stronger effect = lower value 0.967 | S. cerevisiae deletion strains, locus YNL207W, strain RIO2, stronger effect = lower value 0.977 | S. cerevisiae deletion strains, locus YNL222W, strain SSU72, stronger effect = lower value 0.96 | S. cerevisiae deletion strains, locus YOL078W, strain AVO1, stronger effect = lower value 0.967 | S. cerevisiae deletion strains, locus YOR329C, strain SCD5, stronger effect = lower value 0.952 | S. cerevisiae deletion strains, locus YPL209C, strain IPL1, stronger effect = lower value 0.969 | S. cerevisiae deletion strains, locus YPR025C, strain CCL1, stronger effect = lower value 0.969 | S. cerevisiae deletion strains, locus YPR106W, strain ISR1, stronger effect = lower value 0.976 | S. cerevisiae deletion strains, locus YPR111W, strain DBF20, stronger effect = lower value 0.972 | S. cerevisiae deletion strains, strain NNK1, stronger effect = lower value 0.965 | S. cerevisiae deletion strains, strain TSCII, stronger effect = lower value 0.96
active: S. cerevisiae deletion strains, locus YDL214C, strain PRR2, stronger effect = lower value 0.561 | S. cerevisiae deletion strains, locus YDR477W, strain SNF1, stronger effect = lower value 0.526 | S. cerevisiae deletion strains, locus YER123W, strain YCK3, stronger effect = lower value 0.307 | S. cerevisiae deletion strains, locus YER133W, strain GLC7, stronger effect = lower value 0.576 | S. cerevisiae deletion strains, locus YFR019W, strain FAB1, stronger effect = lower value 0.517 | S. cerevisiae deletion strains, locus YGR040W, strain KSS1, stronger effect = lower value 0.574 | S. cerevisiae deletion strains, locus YGR052W, strain FMP48, stronger effect = lower value 0.504 | S. cerevisiae deletion strains, locus YGR092W, strain DBF2, stronger effect = lower value 0.187 | [3] 0.26 | S. cerevisiae deletion strains, locus YHR079C, strain IRE1, stronger effect = lower value 0.249 | S. cerevisiae deletion strains, locus YHR082C, strain KSP1, stronger effect = lower value 0.493 | S. cerevisiae deletion strains, locus YHR205W, strain SCH9, stronger effect = lower value 0.407 | S. cerevisiae deletion strains, locus YJL095W, strain BCK1, stronger effect = lower value 0.259 | S. cerevisiae deletion strains, locus YJL157C, strain FAR1, stronger effect = lower value 0.478 | S. cerevisiae deletion strains, locus YJR066W, strain TOR1 (second series), stronger effect = lower value 0.565 | S. cerevisiae deletion strains, locus YJR066W, strain TOR1, stronger effect = lower value 0.387 | S. cerevisiae deletion strains, locus YKL048C, strain ELM1, stronger effect = lower value 0.651 | S. cerevisiae deletion strains, locus YKL067W, strain YNK1, stronger effect = lower value 0.521 | S. cerevisiae deletion strains, locus YKL101W, strain HSL1, stronger effect = lower value 0.5 | S. cerevisiae deletion strains, locus YKL203C, strain TOR2, stronger effect = lower value 0.613 | S. cerevisiae deletion strains, locus YLR113W, strain HOG1, stronger effect = lower value 0.337 | S. cerevisiae deletion strains, locus YLR133W, strain CKI1, stronger effect = lower value 0.486 | S. cerevisiae deletion strains, locus YLR403W, strain SFP1, stronger effect = lower value 0.375 | S. cerevisiae deletion strains, locus YML070W, strain DAK1, stronger effect = lower value 0.372 | S. cerevisiae deletion strains, locus YMR205C, strain PFK2 (second series), stronger effect = lower value 0.514 | S. cerevisiae deletion strains, locus YNL020C, strain ARK1, stronger effect = lower value 0.462 | S. cerevisiae deletion strains, locus YNL183C, strain NPR1, stronger effect = lower value 0.429 | S. cerevisiae deletion strains, locus YNL307C, strain MCK1 (second series), stronger effect = lower value 0.37 | S. cerevisiae deletion strains, locus YOL136C, strain PFK27, stronger effect = lower value 0.349 | S. cerevisiae deletion strains, locus YOR061W, strain CKA2, stronger effect = lower value 0.32 | S. cerevisiae deletion strains, locus YOR119C, strain RIO1, stronger effect = lower value 0.571 | S. cerevisiae deletion strains, locus YOR231W, strain MKK1, stronger effect = lower value 0.272 | S. cerevisiae deletion strains, locus YPL031C, strain PHO85, stronger effect = lower value 0.483 | S. cerevisiae deletion strains, locus YPL153C, strain RAD53, stronger effect = lower value 0.405 | S. cerevisiae deletion strains, locus YPL204W, strain HRR25, stronger effect = lower value 0.467 | S. cerevisiae deletion strains, locus YPL256C, strain CLN2, stronger effect = lower value 0.343
